# In the library only some 1.3% were active in any assay of this set; here they are far more common.
# IL-2 act: activators of IL-2. AID 652025. IL-2 activation reporter assay, cell-based qHTS; stimulated with anti-CD3/CD4/CD28 beads; in transgenic mouse T cells. 360,000 tested, 0.065% active. activation, % (series mostly up to about 46 µM); in the data active means activation above about 50%; inconclusive means mostly about 30% to 49%
#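 Unstimulated transgenic mouse T cells; 60-min compound exposure; bead-based TCR/CD4/CD28 stimulation; 18 h culture, 37 degrees C; dual fluorescence (EGFP, DsRed) plate cytometry.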
# TRPML1 ag: activates the human TRPML1 channel. Q9GZU1. TRPML1-expressing cells, Ca2+ dye fluorescence, FDSS. activation, % (concentration not given with the values). 410,000 tested, 0.12% active. AID 624414; in the data active means activation above about 50%; inconclusive means mostly about 30% to 49%
#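 Calcium fluorescence on an FDSS kinetic reader gave the read-out. Tet-induced TRPML1-DL cells were plated overnight, dye-loaded (Ca8 with quencher, 45-90 min, room temperature, dark), then read 110 s after compound addition, and again 110 s after 4uM final 54-4 (EC80).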
# PTAP TSG101 blk: blocks PTAP/TSG101 interaction to inhibit HIV-1 budding. AID 493005. Fluorescence polarization, FITC-PTAP peptide / Tsg101 binding. Potency, µM (series often up to 115 µM), actives largely listed as inhibitors. Q99816. 340,000 tested, under 10 active; active means well fitted inhibition curve with a large enough effect in the main read-out, with a control signal flat, not every such curve was filed as active; inconclusive means small, poorly fitted or top-dose-only effect, or effect the other way, or a change in a side signal; inactive means no such curve, though single readings can be large or run the other way
#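 Steps: Tsg101 binding domain dispensed (10 uM final), compounds pinned in DMSO, FITC-labeled PTAP-motif peptide added (50 nM final); after 20 min binding at room temperature, polarization measured.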
# PKM2 activator: increases activity of human pyruvate kinase M2. purified PKM2, Kinase-Glo ATP luminescence, activation; response scale: 0% is enzyme alone, no compound. AID 1631. P14618. Potency, µM (doses to about 57.5 µM), most hits filed as activators. 260,000 tested, 0.34% active; further: nearly all actives have a fitted effect of over 55% in size
# Target sequence (P14618 whole entry, looked up): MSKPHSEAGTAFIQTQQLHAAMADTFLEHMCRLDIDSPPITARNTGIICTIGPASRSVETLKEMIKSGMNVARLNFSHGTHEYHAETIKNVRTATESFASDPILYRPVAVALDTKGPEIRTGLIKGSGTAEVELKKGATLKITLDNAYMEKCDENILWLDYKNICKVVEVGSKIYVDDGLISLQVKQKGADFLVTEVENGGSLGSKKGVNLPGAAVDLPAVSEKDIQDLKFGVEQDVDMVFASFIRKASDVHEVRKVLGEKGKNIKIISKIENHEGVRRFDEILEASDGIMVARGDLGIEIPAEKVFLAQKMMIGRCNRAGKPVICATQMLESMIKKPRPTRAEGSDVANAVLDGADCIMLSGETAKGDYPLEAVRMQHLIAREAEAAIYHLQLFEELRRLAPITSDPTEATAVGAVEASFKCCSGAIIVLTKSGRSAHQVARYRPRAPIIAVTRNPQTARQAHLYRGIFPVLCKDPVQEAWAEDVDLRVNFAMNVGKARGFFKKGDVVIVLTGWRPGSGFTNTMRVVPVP
#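 Kinase-Glo luminescence reports ATP generated from ADP (0.1 mM) and PEP (0.5 mM) by purified hPK-M2 after 1 h at room temperature, pH 7.2 imidazole buffer; intermediate enzyme activity allows detecting inhibitors and activators.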
# BRCA1 expr act: activators of BRCA1 expression; AID 624202; 380,000 tested, 1.1% active; Potency, µM (series often up to 46.1 µM), most hits filed as activators; MCF7-BRCA1-FFLuc reporter, luminescence, 48 h; response scale: scaled: vehicle 0%, 10 µM genistein 100%; further: nearly all actives have a fitted effect of over 80% in size
#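 First, MCF7-BRCA1-FFLuc cells (2000/well) attach for 2 h; next, compounds are pin-added and incubated 48 h at 37 °C; finally, luciferase reagent is added and luminescence read after 15 min.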
# TRPML1 inh: inhibitors of human TRPML1 channel. Q9GZU1. TRPML1-inducible cells, Ca2+ dye fluorescence, FDSS; hits give low values; inhibition of EC80 agonist-evoked calcium signal. activity change, negative = inhibition, % (concentration not given with the values). 390,000 tested, 0.02% active. AID 624415; in the data active means activity change below about -50%; inconclusive means between about -30% and that limit;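 further: stimulus is agonist 54-4 at its EC80 concentration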
#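 Tet-induced TRPML1-DL cells loaded with Ca8 no-wash calcium dye were read kinetically on FDSS. Compound addition was followed by EC80 agonist 54-4 (4 uM final); inhibition was read over 110 s.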
# A number is an active result; – = inactive; ? = inconclusive; · = no result shown; ! = not active in a repeat. Unless noted, the call rests on the fitted dose curve; in most records, active means well fitted activation curve with a large enough effect; inconclusive means small, poorly fitted or top-dose-only effect; inactive means no such curve, though single readings can be large or run the other way.
SMILES,IL-2 act,TRPML1 ag,PTAP TSG101 blk,PKM2 activator,BRCA1 expr act,TRPML1 inh
CC(=O)C(/C=N/c1cc(-c2ccc(C)cc2)nn1-c1ccccc1)=C(\C)O,–,–,–,–,3.98µM,–
COC(=O)c1ccc(Cl)cc1NC(=O)N1CCCn2nc(C)cc21,·,–,·,·,·,–
C/C(=N\Nc1ccccn1)c1ccc(N2CCOCC2)cc1,–,–,–,–,4.5µM,–
O=C(Nc1cccc(Cl)c1)c1ccc2c(c1)OCCO2,–,–,–,–,?,–
O=C(O)c1ccc(-c2ccccn2)s1,–,–,–,–,10µM,–
N/C(=N\OC(=O)COc1ccc2ccccc2c1Br)c1ccccn1,–,–,–,–,10µM,–
O=C(c1ccco1)N1CCN(c2ccc(N3CCCCC3)nn2)CC1,–,–,–,·,10µM,–
Cc1nc(SCc2ccccc2)c2ccsc2n1,–,–,–,15.8µM,–,–
CCc1ccc(OCC(=O)O/N=C(\N)c2ccccn2)cc1,–,–,–,–,?,–
O=C(c1ccc2c(=O)n(-c3ccccc3)c(=O)[nH]c2c1)N1CCN(Cc2cccs2)CC1,·,–,·,·,–,·
CSc1cccc(NC(=O)c2sc3nc4n(c(=O)c3c2C)CCC4)c1,–,–,–,·,8.91µM,–
O=C(Cn1c(=O)n(-c2ccccc2)c(=O)c2c3c(sc21)CCCC3)Nc1ccc(F)cc1F,·,–,·,·,–,–
O=C(Nc1cccc(F)c1)c1ccc2oc(=O)n(Cc3ccccc3)c2c1,·,–,·,·,–,–
O=C(Nc1ccc(Cl)cn1)c1ccc(COc2ccccc2Br)o1,–,–,–,–,11µM,–
COC(=O)c1c(-c2ccncc2)csc1NC(=O)c1ccoc1C,–,–,–,–,4.5µM,–
CC(C)c1ccc(/C=C/C(=O)Nn2cnnc2)cc1,·,–,·,·,–,·
O=C(CCCc1ccccc1)N1CCN(C2CCCCC2)CC1,–,–,–,–,5µM,–
CN(C)c1ccc(C(=O)C=Cc2ccc([N+](=O)[O-])cc2)cc1,–,–,·,·,–,–
Cc1ccc(N/C=C/c2onc(C)c2[N+](=O)[O-])cc1,–,–,–,–,6.31µM,–
O=C(C[n+]1cc(Br)cc(Br)c1)c1ccc(I)cc1,·,–,·,·,–,·
Cc1nc2cc(-c3ccc(Br)cc3)[nH]n2c(=O)c1Cl,–,·,–,–,4.47µM,·
CC(C)c1ccc(CN(Cc2ccco2)c2cnc(S(C)(=O)=O)nc2C(=O)Nc2ccc(F)cc2)cc1,·,–,·,·,·,–
Cc1cc(C)nc(NC(=O)Nc2ccc(F)cc2F)n1,–,–,–,–,3.98µM,–
N#Cc1nc(N2CCCC2)nc(N(c2ccccc2)c2ccccc2)n1,·,–,·,·,–,·
Cn1nnc(NC(=O)c2cccs2)n1,–,–,–,·,–,–
SMILES,IL-2 act,TRPML1 ag,PTAP TSG101 blk,PKM2 activator,BRCA1 expr act,TRPML1 inh
Cc1c(C(=O)N2CCCCC2)oc2ccc(Br)cc12,–,–,–,·,?,–
Oc1ccccc1/C=N/N1CCN(c2ccccn2)CC1,–,–,–,–,10µM,–
CCOC(=O)c1ccc(CNCc2ccc(Br)cc2)cc1,–,–,–,–,–,–
Cc1ccc2oc(C(=O)N3CCCCCC3)c(C)c2c1,–,–,–,–,5.62µM,–
Cc1cc(Cl)c2oc(C(=O)N3CCOCC3)c(C)c2c1,–,–,·,·,?,–
COc1cccc(CNC(=O)C2CCCN(c3nnc(-n4c(C)ccc4C)s3)C2)c1OC (stereo not given),·,–,·,·,–,–
Cc1ccc(-c2nc3ncccn3c2Nc2ccccc2C)o1,–,–,–,11µM,–,–
COC(=O)Cc1ccc2sc(-c3ccccc3)nc2c1,–,–,–,–,7.1µM,–
COc1ccc2cc(C(=O)NCCc3ccccc3)[nH]c2c1,–,·,–,·,4.5µM,·
c1ccc(NC2=Nc3ccccc3CS2)cc1,–,–,–,–,3.5µM,–
CN(C)c1ccc(/C=C/C(=O)c2cccnc2)cc1,–,115,?,–,–,–
O=C(CCl)N=c1sccn1Cc1ccccc1Cl,–,–,–,–,–,–
Cc1c2cnn(CC(=O)NCCc3ccccc3)c(=O)c2c(C)n1Cc1ccccc1,·,–,·,·,·,–
CCOc1ccc(N/C(C)=C\C(=O)c2ccc3c(c2)OCCO3)cc1,–,–,–,–,13µM,–
N#Cc1nc(-c2ccccc2)cc(-c2ccccc2)n1,·,–,·,·,–,·
CCc1ccc(C(=O)NC2CCCCC2)s1,–,–,·,–,3.5µM,–
Cc1ccc(-n2nc3c(=O)n(CC(=O)NC(C)C)nc(C)c3c2C)cc1,·,–,·,·,·,–
Cc1cc(C)nc(NC(=O)/C=C/c2ccc(Cl)cc2Cl)c1,–,–,–,–,6.3µM,–
OC(c1ccc(F)cc1)c1nc(-c2cnc3ccccc3c2)cs1 (stereo not given),–,–,·,·,11µM,·
COc1ccc(N2CCN(C(=O)C3CCN(S(=O)(=O)c4cn(C)cn4)CC3)CC2)cc1,·,–,·,·,·,–
COc1ccccc1NC(=O)c1ccc(COc2ccccc2Br)o1,–,–,–,·,–,–
CCCc1nc2ccc(C)cn2c1Cc1ccc(C)cc1,–,–,·,·,7.1µM,–
N/C(=N\OC(=O)CCC1CCCC1)c1ccccn1,–,–,–,–,7.1µM,–
Cc1ccc(-c2cc(N)n3nc(-c4ccc(C)cc4)cc3n2)cc1,–,–,–,–,–,–
CN(c1ccccc1)c1nc(N)c([N+](=O)[O-])c(N2CCCCC2)n1,–,–,–,–,–,–
SMILES,IL-2 act,TRPML1 ag,PTAP TSG101 blk,PKM2 activator,BRCA1 expr act,TRPML1 inh
COc1ccc(NC(=O)C(=O)NCC(c2ccc3c(c2)OCO3)N2CCN(C)CC2)cc1 (stereo not given),·,–,·,·,·,–
Clc1ccc(-c2noc(CN3CCOCC3)n2)cc1,–,–,–,–,7.9µM,–
COc1cccc(NC(=O)Nc2ccccc2Br)c1,–,–,–,–,10µM,–
CN(C)c1ccc(-c2nc(-c3ccncc3)no2)cc1[N+](=O)[O-],·,–,·,·,?,–
N#Cc1cc2c(nc1SCC1COc3ccccc3O1)CCC2 (stereo not given),–,–,–,–,8.9µM,–
COc1ccc2cnn(-c3ccc(OC(F)(F)Cl)cc3)c(=O)c2c1OC,–,–,–,–,–,–
Cn1c(=NC(=O)CS(=O)(=O)c2ccccc2)sc2cc(F)ccc21,–,–,·,·,5µM,–
